Shown are actives, neighbours in structure and some others; about 12% of the full set was active somewhere.
G9a block – blocks human histone lysine methyltransferase G9a | hit rate 8.8% among 350,000 | Potency, µM (top dose mostly 102 µM), actives largely listed as inhibitors | Q96KQ7 | G9a H3K9 monomethylation, AlphaScreen, 2 h; further: nearly all actives have a fitted effect of over 75% in size
Target sequence (Q96KQ7 913-1193 limits assumed): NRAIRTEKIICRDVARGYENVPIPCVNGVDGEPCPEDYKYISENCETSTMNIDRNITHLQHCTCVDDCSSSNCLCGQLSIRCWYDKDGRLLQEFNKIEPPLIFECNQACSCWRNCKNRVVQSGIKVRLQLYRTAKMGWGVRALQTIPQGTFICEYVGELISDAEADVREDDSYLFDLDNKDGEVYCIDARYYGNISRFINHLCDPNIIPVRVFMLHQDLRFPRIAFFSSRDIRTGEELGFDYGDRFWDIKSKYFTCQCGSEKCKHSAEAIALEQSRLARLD
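AlphaScreen detection with an anti-monomethyl H3K9 antibody quantified product after a 2 h room-temperature reaction containing 500 nM biotinylated H3K9 peptide, 20 µM SAM and 20 nM enzyme, which had been preincubated 15 min with compound.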
HP1b binding inh – blocks HP1-beta chromodomain binding to methylated histone tails. AlphaScreen HP1-beta / biotin-H3K9me3 peptide binding. Potency, µM (highest dose often 114 µM), most hits filed as inhibitors. hit rate 0.56% among 390,000. P83916; further: nearly all actives have a fitted effect of over 70% in size
Target sequence (P83916 whole entry, looked up): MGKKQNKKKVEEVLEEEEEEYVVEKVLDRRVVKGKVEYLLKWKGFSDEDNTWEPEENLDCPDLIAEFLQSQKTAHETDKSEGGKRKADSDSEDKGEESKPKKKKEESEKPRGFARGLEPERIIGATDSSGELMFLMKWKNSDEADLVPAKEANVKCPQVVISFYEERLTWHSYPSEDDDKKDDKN
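AlphaScreen: HP1-beta (50 nM) preformed 30 min with biotin-H3(1-18)K9me3 peptide (50 nM) in PBS pH 7.4, 0.01% Tween-20. Compound added for 30 min at RT, then streptavidin donor/nickel chelate acceptor beads (10 ug/mL) for 30 min.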
Sfp PPTase inh – blocks B. subtilis Sfp PPTase activity; Q9F4F7; Biochemical Sfp PPTase activity, qHTS; Potency, µM, actives largely listed as inhibitors; hit rate 3.5% among 310,000;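 further: the enzyme is Sfp with the accession as filed and its product quenches rhodamine fluorescence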
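Reaction rates are the 30-min fluorescence difference (ex 525, em 598 nm) in wells containing 15 nM Sfp, 5 uM rhodamine-CoA and 12.5 uM BHQ-2-YbbR at pH 7.6 with 10 mM MgCl2.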
BAZ2B inh – BAZ2B (human) inhibition | Q9UIF8 | AlphaScreen BAZ2B-H3K14Ac peptide displacement | Potency, µM (top dose mostly 114 µM), hits mostly inhibitors | hit rate 4.4% among 360,000 | AID 504333; further: nearly all actives have a fitted effect of over 60% in size
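AlphaScreen displacement of biotin-H3(5-23)K14Ac peptide (50 nM final) from BAZ2B (50 nM final) in PBS pH 7.4, 0.01% Tween-20; complex preformed 30 min RT, then compounds (top 110 uM) 30 min RT, beads 20 min dark.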
JMJD2A Tudor inh – inhibitors of human JMJD2A Tudor domain; O75164; Potency, µM (titrated, usually from 114 µM), most hits filed as inhibitors; hit rate 4.4% among 390,000; AlphaScreen JMJD2A-Tudor / H3K4me3 peptide binding; further: nearly all actives have a fitted effect of over 50% in size
L3MBTL1 block – L3MBTL1 (human) inhibition. hit rate 0.66% among 230,000. Q9Y468. Potency, µM (doses to about 57.1 µM), usual class: inhibitors. AID 485360. AlphaScreen L3MBTL1–H3K9me1 peptide binding; further: nearly all actives have a fitted effect of over 60% in size
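L3MBTL1 (50 nM) pre-complexed 30 min with biotinylated H3(1-15)K9me1 peptide (75 nM), then compounds added for 30 min at room temperature; AlphaScreen streptavidin donor/nickel chelate acceptor beads (10 ug/mL final) read after 30 min dark incubation.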
Large screens that a line does not name were inactive; ! = not confirmed by another sample. The call rests on the fitted dose curve; in most records, active means well fitted curve in the direction sought with a large enough effect; inconclusive means small, poorly fitted or top-dose-only effect, or another doubt; inactive means no such curve, though single readings can be large; an effect the other way counts as inactive or inconclusive.

CCn1c(C)nc2cc(C(=O)N/N=C/c3cccc(O)c3O)ccc21	BAZ2B inh 79.4µM, JMJD2A Tudor inh 79.4µM, L3MBTL1 block inconclusive
CCc1ccc(NC(=O)c2cnn(-c3c(C)cccc3C)c2C2CCNCC2)cc1	none (no result: Sfp PPTase inh, L3MBTL1 block)
CC/C=C\C/C=C\C/C=C\C/C=C\C/C=C\C/C=C\CCC(N)=O	none (no result: G9a block, HP1b binding inh, BAZ2B inh, JMJD2A Tudor inh, L3MBTL1 block)
CC1=C(C#N)c2nc(N)c(C#N)c(C)c2/C1=C\c1ccc(-c2ccccc2C(=O)O)o1	G9a block 7.94µM, HP1b binding inh 44.7µM, Sfp PPTase inh inconclusive, BAZ2B inh 12.6µM, JMJD2A Tudor inh 35.5µM, L3MBTL1 block 15.8µM
O=[N+]([O-])c1cnccc1Nc1ccc(F)cc1	none
CC(C)c1ccc(NC(=O)CCS(=O)(=O)c2ccc(Br)s2)cc1	G9a block inconclusive (no result: Sfp PPTase inh, L3MBTL1 block)
CN(C)c1cc[n+](/C(C(=S)Nc2ccc(SC(F)F)cc2)=C(/[O-])c2ccccc2)cc1	G9a block inconclusive, Sfp PPTase inh inconclusive, JMJD2A Tudor inh inconclusive (no result: BAZ2B inh)
COc1cc(NC(=O)c2cc3cc4ccc(C)cc4nc3o2)cc(OC)c1OC	none (no result: Sfp PPTase inh, BAZ2B inh, L3MBTL1 block)
CCCc1cc(=O)[nH]c2nnc(SCC(=O)NC3CCCC3)n12	G9a block 18µM (no result: Sfp PPTase inh)
Cc1ccc(CN(Cc2cc3cc4c(cc3[nH]c2=O)OCCO4)Cc2nnnn2Cc2ccco2)cc1	G9a block 13µM, Sfp PPTase inh 10µM (no result: L3MBTL1 block)
O=[N+]([O-])c1cccc(C2NCC(c3ccccc3Cl)c3c2[nH]c2ccccc32)c1 (stereo not drawn)	G9a block 40µM, HP1b binding inh inconclusive, BAZ2B inh 35µM, JMJD2A Tudor inh inconclusive, L3MBTL1 block inconclusive
COCCCNC(=O)c1c(NC(=O)c2cc(=O)c3ccccc3o2)sc2c1CCCC2	none (no result: Sfp PPTase inh, L3MBTL1 block)
COc1ccc(C2c3cc(OC)c(OC)cc3CC(=O)N2c2cccc(C#N)c2)cc1 (stereo not drawn)	none (no result: Sfp PPTase inh, L3MBTL1 block)
CC1CC1C(=O)Nc1nc(-c2ccccn2)cs1 (stereo not drawn)	G9a block 8.9µM, HP1b binding inh inconclusive, Sfp PPTase inh 25µM, BAZ2B inh inconclusive, JMJD2A Tudor inh 56µM (no result: L3MBTL1 block)
CCCCOc1ccc(C2/C(=C(/O)c3ccc4c(c3)CC(C)O4)C(=O)C(=O)N2CCCN2CCOCC2)cc1OC (stereo not drawn)	G9a block 56.2µM, JMJD2A Tudor inh inconclusive (no result: L3MBTL1 block)
Cc1cc(NC(=O)Nc2nnc(N(C)C3CCCCC3)s2)ccc1Br	BAZ2B inh 50µM (no result: Sfp PPTase inh, L3MBTL1 block)
CC(C)(CO)NCc1ccc(Br)cc1	JMJD2A Tudor inh 7.94µM
Cc1ccc(C(=O)N2CCCC(N3CCN(c4ccccc4C)CC3)C2)c(=O)[nH]1 (stereo not drawn)	HP1b binding inh inconclusive, JMJD2A Tudor inh 50µM (no result: L3MBTL1 block)
O=C(/C(Br)=C/Nc1cc(Cl)ccc1Cl)C(F)(F)F	G9a block 10µM, BAZ2B inh inconclusive, JMJD2A Tudor inh inconclusive
CCOC(=O)Cn1c(=O)n(-c2ccccc2OC)c2nc(-c3ccc(C(C)C)cc3)nc(C(N)=O)c21	none (no result: Sfp PPTase inh, L3MBTL1 block)
COC(=O)C(Cc1cncn1COCc1ccccc1)NC(=O)OC(C)(C)C (stereo not drawn)	G9a block 28µM, BAZ2B inh 79µM, JMJD2A Tudor inh inconclusive
Cc1cc(=O)n(Cc2cccc(Br)c2)c2c1c(C)nn2-c1ccccc1	none (no result: Sfp PPTase inh, L3MBTL1 block)
COc1ccc(-c2nc(C)c(CCNC(=O)c3ccccc3Br)s2)cc1OC	none (no result: Sfp PPTase inh, L3MBTL1 block)
Cc1cc(C(=O)OC(C(=O)Nc2cccc(C(F)(F)F)c2)c2ccccc2)c(C)o1 (stereo not drawn)	none
O=C(CSc1ccccn1)Nc1cccc([N+](=O)[O-])c1	G9a block 11.2µM
Nc1nc(-c2ccccc2)c(-c2ccc([N+](=O)[O-])cc2)s1	none (no result: L3MBTL1 block)
O=C(Oc1ccc(=O)n(-c2ccccc2)n1)c1ccc(Cl)cc1	Sfp PPTase inh 89µM (no result: G9a block)
CCOc1ccc(-n2c(Cc3cc(=O)[nH]c(=O)[nH]3)nnc2SCC(=O)NC2CCCC2)cc1	G9a block inconclusive
CCn1c(=O)c(C(=O)Nn2c(C)nc3ccccc3c2=O)c(O)c2ccccc21	BAZ2B inh 50µM
O=c1cc(-c2cccc(F)c2)[nH]c2ccccc12	G9a block 32µM!
c1ccc(CSc2nnnn2-c2ccccc2)cc1	none (no result: L3MBTL1 block)
Cc1ccc(/C=N/Nc2ccnc3cc(Cl)ccc23)c(C)c1	G9a block inconclusive, Sfp PPTase inh 44.7µM, BAZ2B inh inconclusive, JMJD2A Tudor inh 22.4µM
CCn1c(CNC(=O)c2ccc(OC)cc2)nnc1SCC(=O)Nc1ccc(F)cc1	none (no result: Sfp PPTase inh, L3MBTL1 block)

Assay outcomes (PubChem)
